In assay [1] the target is Peroxisome proliferator-activated receptor delta (Homo sapiens) (UniProt Q03181). The assay can be described thus: qHTS assay for small molecule agonists of peroxisome proliferator-activated receptor delta signaling (AID 588534).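 Note: 0% = DMSO basal wells and 100% = positive control agonist at 10 µM.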 An outline of the steps: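 Agonist-mode qHTS; reporter cells, 5 hrs 37 C pre-incubation; compound titration, 18 hrs 37 C; CCF4 dye, 2 hrs RT; fluorescence read. EC50/efficacy via Hill fit.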
Peroxisome proliferator-activated receptor delta (Homo sapiens), sequence (Q03181 whole entry, looked up): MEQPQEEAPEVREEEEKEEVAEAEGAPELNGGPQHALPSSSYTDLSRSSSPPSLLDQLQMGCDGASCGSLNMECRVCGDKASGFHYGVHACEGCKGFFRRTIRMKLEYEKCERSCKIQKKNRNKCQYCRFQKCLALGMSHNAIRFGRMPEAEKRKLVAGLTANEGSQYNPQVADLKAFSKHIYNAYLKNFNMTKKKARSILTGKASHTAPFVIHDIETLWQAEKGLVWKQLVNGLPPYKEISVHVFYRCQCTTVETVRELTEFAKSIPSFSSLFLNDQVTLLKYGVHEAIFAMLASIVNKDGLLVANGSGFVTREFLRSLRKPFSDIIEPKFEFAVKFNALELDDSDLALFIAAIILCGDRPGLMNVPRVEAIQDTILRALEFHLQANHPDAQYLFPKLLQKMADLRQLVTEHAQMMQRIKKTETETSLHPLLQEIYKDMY
For orientation: In qHTS, concentration-response curves come from the screen itself.

The nature of assay [2]: qHTS for Inhibitors of the Functional Ribonucleoprotein Complex (vRNP) of Lassa (LASV) Arenavirus: LASV Primary Screen - GLuc reporter signal (AID 1347082; calls by dose curve; tested in HEK293 reporter line; note: series mostly up to about 57 µM; % is set by controls: 0 for no effect and ±100 for the full control effect; nearly all actives have a fitted effect of over 60% in size).
A short description of assay [3]: qHTS for Inhibitors of the Functional Ribonucleoprotein Complex (vRNP) of Lassa (LASV) Arenavirus: Viability assay - alamar blue signal for LASV Primary Screen (AID 1347083; calls by dose curve; tested in HEK293 reporter line; note: series mostly up to about 57 µM; % is set by controls: 0 for no effect and ±100 for the full control effect; nearly all actives have a fitted effect of over 80% in size).
The nature of assay [4]: qHTS for Inhibitors of the Functional Ribonucleoprotein Complex (vRNP) of Lymphocytic Choriomeningitis Arenaviruses (LCMV): Viability assay - alamar blue signal for LCMV Primary Screen (AID 1347085; calls by dose curve; tested in HEK293 reporter line; note: series mostly up to about 57 µM; % is set by controls: 0 for no effect and ±100 for the full control effect; nearly all actives have a fitted effect of over 80% in size).
Assay [5] has as its target Nucleoprotein (Lymphocytic choriomeningitis virus (strain Armstrong)) (UniProt P09992). Briefly: qHTS for Inhibitors of the Functional Ribonucleoprotein Complex (vRNP) of Lymphocytic Choriomeningitis Arenaviruses (LCMV): LCMV Primary Screen - GLuc reporter signal (AID 1347086). Note: series mostly up to about 57 µM; % is set by controls: 0 for no effect and ±100 for the full control effect; nearly all actives have a fitted effect of over 70% in size.
Assay [6] has as its target Bile acid receptor (Homo sapiens) (UniProt Q96RI1). The assay can be described thus: qHTS assay for small molecule agonists of farnesoid X receptor signaling (AID 588527).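 Note: series mostly up to about 77 µM; 0% = vehicle basal and 100% = reference agonist.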 Conditions: HEK293T FXR-UAS-bla, beta-lactamase ratio, 16 h; activation: stronger effect = higher value. In outline: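 FXR-UAS-bla HEK293T cells (10% dialyzed FBS) preincubated 5-7 h at 37 C, then compounds at up to 92 uM for 16 h at 37 C. CCF4 beta-lactamase read-out after 2 h RT. Normalized to chenodeoxycholic acid (100 uM) and DMSO; Hill fit gave EC50 and efficacy.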

For assay [7], the target named is Alpha-galactosidase (Coffea arabica) (UniProt Q42656). Briefly: Counterscreen for Glucocerebrosidase Inhibitors: qHTS Assay for Coffee Bean alpha-Galactosidase at pH 4.5 (AID 957; active = well fitted curve in the direction sought with a large enough effect; an effect the other way counts as inactive or inconclusive;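 note: series mostly up to about 77 µM; plate controls were enzyme alone for no effect and no enzyme for full effect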). In outline:
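Enzyme is added first (2 nM final), then compounds titrated from 0.7 nM to 77 uM, then 80 uM 4-methylumbelliferyl alpha-D-galactopyranoside; after 20 min at room temperature a pH 10 NaOH/glycine stop precedes fluorescence reading at 365/440 nm.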
(The purpose of a counterscreen is to sort out artefacts and off-target activity.)

Assay [8] has the same target. The assay can be described thus: Counterscreen for Glucocerebrosidase Inhibitors: qHTS Assay for Coffee Bean alpha-Galactosidase at pH 5.9 (AID 998; active = well fitted curve in the direction sought with a large enough effect; an effect the other way counts as inactive or inconclusive;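 note: plate controls were uninhibited enzyme for no effect and no-enzyme basal signal for full effect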). An outline of the steps: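 In 50 mM citric acid pH 5.9 with 0.005% Tween-20, coffee bean enzyme hydrolyses 80 uM 4-MU alpha-D-galactopyranoside over 20 min at RT. Activity is normalized to controls; AC50 comes from Hill-modelled concentration-response data.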

Assay [9] in a line: Inducers of the Endoplasmic Reticulum Stress Response (ERSR) in human glioma: Validation (AID 504836; active = well fitted curve in the direction sought with a large enough effect; an effect the other way counts as inactive or inconclusive; note: 0% is about no effect). In outline: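 Stably transfected U87-MG human glioma cells carrying a GRP78-based luminescent sensor were seeded at 1000 cells/well, pin-dosed with compounds and incubated 16 h. Luciferase reagent was then added, and end-point luminescence was read after 10 min at room temperature.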

In assay [10] the target is Estrogen receptor (Homo sapiens) (UniProt P03372). Briefly: qHTS assay for small molecule antagonists of estrogen receptor alpha signaling (AID 588513; active = well fitted curve in the direction sought with a large enough effect in the signal ratio, with a control signal flat, not every such curve was filed as active; the % refers to the signal ratio; note: % is set by controls: 0 for no effect and ±100 for the full control effect). In outline:
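ER-alpha-UAS-bla GripTite HEK 293 cells in medium with 2% charcoal/dextran-treated FBS were preincubated 4 h at 37 C, dosed with compound (1:2 titration), stimulated with 0.5nM 17-beta-estradiol for 18 h, then read by CCF4 beta-lactamase fluorescence.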

Assay [11] has as its target Thyroid hormone receptor beta (Homo sapiens) (UniProt P10828). Briefly: qHTS assay for small molecule agonists of thyroid hormone receptor beta signaling (AID 588545).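 Note: 0% = DMSO only and 100% = 10 nM T3.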 In outline:
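TR-UAS-bla-GripTite HEK 293 cells in medium with 2% charcoal/dextran FBS, 0.1 mM NEAA and 1 mM sodium pyruvate were treated with titrated compounds for 18 hrs at 37 C. Beta-lactamase reporter was read with CCF4 dye (ex 405, em 460/530 nm); EC50 from Hill fits.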

Assay [12] concerns the target Voltage-gated inwardly rectifying potassium channel KCNH2 (Homo sapiens) (UniProt Q12809). Briefly: qHTS Assay for Small Molecule Inhibitors of the Human hERG Channel Activity (AID 588834; active = well fitted curve in the direction sought with a large enough effect; an effect the other way counts as inactive or inconclusive;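 note: top concentration of the series differs between compounds; % is set by controls: 0 for no effect and ±100 for the full control effect; lower thallium flux fluorescence means stronger hERG block; nearly all actives have a fitted effect of over 50% in size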). In outline:
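In hERG-transduced U2OS cells, dye-loaded for 1 hr at room temperature in dark, test compounds incubated 10 min at 37 °C before thallium stimulation. AC50 values derived by Hill modelling of concentration-response.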

Assay [13] is described as follows: qHTS assay for small molecule agonists of the antioxidant response element (ARE) signaling pathway (AID 651741; active = well fitted activation curve with a large enough effect in the signal ratio; the % refers to the signal ratio; note: potency is the fitted concentration of half-maximal effect). In outline:
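Reporter: beta-lactamase under ARE, stably in HepG2. Exposure: 16 h, 37 C, compounds delivered in DMSO by pin tool after 5 h cell preincubation. Readout: FRET substrate fluorescence after 2 h at RT.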

The nature of assay [14]: qHTS assay for small molecule agonists of the antioxidant response element (ARE) signaling pathway measured by Nrf2-dependant transcriptional activity (AID 720636; active = well fitted curve in the direction sought with a large enough effect in the repeat runs; an effect the other way counts as inactive or inconclusive;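 note: HepG2 cells with an ARE-driven luciferase reporter; % of control where 0% means no effect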). In outline:
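We exposed ARE-luc HepG2 cells, seeded in assay medium with 1% dialyzed FBS and allowed 6 hr to adhere, to test compounds overnight (16 hr, 37 C) before measuring luciferase with ONE-Glo.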

The target in assay [15] is Ubiquitin carboxyl-terminal hydrolase 1 (Homo sapiens) (UniProt O94782). Briefly: Inhibitors of USP1/UAF1: Pilot qHTS (AID 504865; active = well fitted curve in the direction sought with a large enough effect; an effect the other way counts as inactive or inconclusive;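 note: rhodamine fluorescence freed from ubiquitin-rhodamine substrate followed over time; top concentration of the series differs between compounds; % is set by controls: 0 for no effect and ±100 for the full control effect; nearly all actives have a fitted effect of over 35% in size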). An outline of the steps: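 USP1/UAF1 complex (1nM) preincubated with compound 15 min at room temperature, then Ub-Rho substrate (150nM final) added. Fluorescence read kinetically at 480/540 nm, 6 reads every 60 seconds. Buffer: 50mM HEPES pH 7.8, 0.5mM EDTA, 0.1 mg/ml BSA, 1mM TCEP, 0.01% Tween-20.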
Ubiquitin carboxyl-terminal hydrolase 1 (Homo sapiens), sequence (O94782 whole entry, looked up): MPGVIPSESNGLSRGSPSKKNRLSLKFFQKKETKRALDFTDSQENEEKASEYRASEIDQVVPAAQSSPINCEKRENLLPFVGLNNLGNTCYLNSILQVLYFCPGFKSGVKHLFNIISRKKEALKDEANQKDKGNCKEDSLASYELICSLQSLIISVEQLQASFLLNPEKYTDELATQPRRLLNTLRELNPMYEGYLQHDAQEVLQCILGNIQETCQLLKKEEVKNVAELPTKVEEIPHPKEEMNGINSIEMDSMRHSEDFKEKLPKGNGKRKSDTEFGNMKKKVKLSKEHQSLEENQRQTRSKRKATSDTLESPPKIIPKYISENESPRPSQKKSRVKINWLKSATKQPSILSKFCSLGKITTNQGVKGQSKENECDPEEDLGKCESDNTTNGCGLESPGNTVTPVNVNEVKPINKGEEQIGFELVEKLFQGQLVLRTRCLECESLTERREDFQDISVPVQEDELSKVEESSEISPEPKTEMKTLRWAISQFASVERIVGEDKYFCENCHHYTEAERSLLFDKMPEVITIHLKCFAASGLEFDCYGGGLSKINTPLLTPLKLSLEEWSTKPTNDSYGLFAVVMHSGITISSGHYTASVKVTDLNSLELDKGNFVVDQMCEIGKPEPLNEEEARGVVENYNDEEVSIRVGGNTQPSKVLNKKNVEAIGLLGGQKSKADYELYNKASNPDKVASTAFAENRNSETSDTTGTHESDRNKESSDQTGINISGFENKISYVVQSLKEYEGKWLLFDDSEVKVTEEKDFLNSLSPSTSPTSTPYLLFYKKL

Several values for one entry are separate records, joined by “and”; a condition that tells them apart may be missing. Equal values may be shown once. A number with no mark means an inactive call. Results filed as inconclusive are left out. Activity calls are given as the source filed them. Unless noted, calls come from the whole dose curve.

Alpha-galactosidase (Coffea arabica), sequence (Q42656 whole entry, looked up): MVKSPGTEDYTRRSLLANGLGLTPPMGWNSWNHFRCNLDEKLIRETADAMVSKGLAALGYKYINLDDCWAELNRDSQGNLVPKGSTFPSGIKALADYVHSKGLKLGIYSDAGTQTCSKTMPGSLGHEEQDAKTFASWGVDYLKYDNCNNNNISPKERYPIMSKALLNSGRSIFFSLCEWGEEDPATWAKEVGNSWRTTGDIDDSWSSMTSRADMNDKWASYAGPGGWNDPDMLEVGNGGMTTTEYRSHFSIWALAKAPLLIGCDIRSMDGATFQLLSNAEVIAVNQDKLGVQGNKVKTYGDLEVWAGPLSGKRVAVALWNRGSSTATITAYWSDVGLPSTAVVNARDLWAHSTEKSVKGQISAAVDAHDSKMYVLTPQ
Nucleoprotein (Lymphocytic choriomeningitis virus (strain Armstrong)), sequence (P09992 whole entry, looked up): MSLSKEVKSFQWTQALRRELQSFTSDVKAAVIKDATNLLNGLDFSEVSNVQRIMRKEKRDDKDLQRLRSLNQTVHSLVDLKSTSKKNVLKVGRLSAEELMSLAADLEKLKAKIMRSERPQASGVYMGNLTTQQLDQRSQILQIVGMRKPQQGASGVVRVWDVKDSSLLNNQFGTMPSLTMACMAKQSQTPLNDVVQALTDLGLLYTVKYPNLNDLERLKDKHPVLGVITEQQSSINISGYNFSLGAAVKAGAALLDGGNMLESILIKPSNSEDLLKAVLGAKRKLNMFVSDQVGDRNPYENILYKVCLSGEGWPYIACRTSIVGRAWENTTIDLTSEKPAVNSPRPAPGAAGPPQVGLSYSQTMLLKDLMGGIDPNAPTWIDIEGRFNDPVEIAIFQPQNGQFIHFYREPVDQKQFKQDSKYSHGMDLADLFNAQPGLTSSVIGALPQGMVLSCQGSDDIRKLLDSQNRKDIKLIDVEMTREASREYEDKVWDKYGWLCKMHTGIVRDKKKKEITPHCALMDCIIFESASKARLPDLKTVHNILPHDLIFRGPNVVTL
Thyroid hormone receptor beta (Homo sapiens), sequence (P10828 whole entry, looked up): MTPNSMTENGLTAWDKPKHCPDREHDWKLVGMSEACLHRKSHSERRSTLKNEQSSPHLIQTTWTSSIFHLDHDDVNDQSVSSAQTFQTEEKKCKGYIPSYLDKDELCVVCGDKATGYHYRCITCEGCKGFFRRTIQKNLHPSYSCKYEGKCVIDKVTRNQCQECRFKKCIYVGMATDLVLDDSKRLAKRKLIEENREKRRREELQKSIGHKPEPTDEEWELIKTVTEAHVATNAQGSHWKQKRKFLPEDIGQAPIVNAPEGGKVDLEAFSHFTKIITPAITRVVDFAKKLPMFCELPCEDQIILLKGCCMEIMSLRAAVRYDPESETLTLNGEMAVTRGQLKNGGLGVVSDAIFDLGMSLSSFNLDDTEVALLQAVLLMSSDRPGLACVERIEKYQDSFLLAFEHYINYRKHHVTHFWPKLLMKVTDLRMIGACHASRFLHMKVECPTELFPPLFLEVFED
Bile acid receptor (Homo sapiens), sequence (Q96RI1 whole entry, looked up): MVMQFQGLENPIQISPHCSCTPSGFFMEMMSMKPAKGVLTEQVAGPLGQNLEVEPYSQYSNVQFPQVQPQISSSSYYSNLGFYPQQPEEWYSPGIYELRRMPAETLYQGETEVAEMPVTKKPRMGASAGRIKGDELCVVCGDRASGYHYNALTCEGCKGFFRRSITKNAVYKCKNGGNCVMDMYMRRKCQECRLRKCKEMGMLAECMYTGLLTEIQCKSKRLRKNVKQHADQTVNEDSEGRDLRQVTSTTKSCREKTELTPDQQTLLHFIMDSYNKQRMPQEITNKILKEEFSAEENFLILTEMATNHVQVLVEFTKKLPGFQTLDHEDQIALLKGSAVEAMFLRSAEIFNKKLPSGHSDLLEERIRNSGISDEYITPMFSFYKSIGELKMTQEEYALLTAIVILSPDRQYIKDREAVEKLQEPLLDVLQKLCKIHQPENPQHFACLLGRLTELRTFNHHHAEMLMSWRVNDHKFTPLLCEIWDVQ
Estrogen receptor (Homo sapiens), sequence (P03372 whole entry, looked up): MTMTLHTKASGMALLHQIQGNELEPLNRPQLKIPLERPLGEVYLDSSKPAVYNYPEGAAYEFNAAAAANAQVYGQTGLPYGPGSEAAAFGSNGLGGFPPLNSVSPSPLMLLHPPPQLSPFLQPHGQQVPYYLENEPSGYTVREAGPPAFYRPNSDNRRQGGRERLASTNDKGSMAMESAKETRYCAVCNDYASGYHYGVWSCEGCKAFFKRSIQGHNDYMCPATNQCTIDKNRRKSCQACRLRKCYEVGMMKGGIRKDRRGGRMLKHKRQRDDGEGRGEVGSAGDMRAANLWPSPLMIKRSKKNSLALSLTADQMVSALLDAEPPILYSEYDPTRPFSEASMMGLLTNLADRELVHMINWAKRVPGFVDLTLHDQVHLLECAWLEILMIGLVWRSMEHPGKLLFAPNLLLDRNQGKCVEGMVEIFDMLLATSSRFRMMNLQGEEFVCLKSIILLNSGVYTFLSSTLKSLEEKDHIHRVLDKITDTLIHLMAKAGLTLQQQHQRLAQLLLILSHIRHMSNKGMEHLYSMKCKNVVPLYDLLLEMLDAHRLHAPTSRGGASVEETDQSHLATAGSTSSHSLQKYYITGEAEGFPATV
Voltage-gated inwardly rectifying potassium channel KCNH2 (Homo sapiens), sequence (Q12809 whole entry, looked up): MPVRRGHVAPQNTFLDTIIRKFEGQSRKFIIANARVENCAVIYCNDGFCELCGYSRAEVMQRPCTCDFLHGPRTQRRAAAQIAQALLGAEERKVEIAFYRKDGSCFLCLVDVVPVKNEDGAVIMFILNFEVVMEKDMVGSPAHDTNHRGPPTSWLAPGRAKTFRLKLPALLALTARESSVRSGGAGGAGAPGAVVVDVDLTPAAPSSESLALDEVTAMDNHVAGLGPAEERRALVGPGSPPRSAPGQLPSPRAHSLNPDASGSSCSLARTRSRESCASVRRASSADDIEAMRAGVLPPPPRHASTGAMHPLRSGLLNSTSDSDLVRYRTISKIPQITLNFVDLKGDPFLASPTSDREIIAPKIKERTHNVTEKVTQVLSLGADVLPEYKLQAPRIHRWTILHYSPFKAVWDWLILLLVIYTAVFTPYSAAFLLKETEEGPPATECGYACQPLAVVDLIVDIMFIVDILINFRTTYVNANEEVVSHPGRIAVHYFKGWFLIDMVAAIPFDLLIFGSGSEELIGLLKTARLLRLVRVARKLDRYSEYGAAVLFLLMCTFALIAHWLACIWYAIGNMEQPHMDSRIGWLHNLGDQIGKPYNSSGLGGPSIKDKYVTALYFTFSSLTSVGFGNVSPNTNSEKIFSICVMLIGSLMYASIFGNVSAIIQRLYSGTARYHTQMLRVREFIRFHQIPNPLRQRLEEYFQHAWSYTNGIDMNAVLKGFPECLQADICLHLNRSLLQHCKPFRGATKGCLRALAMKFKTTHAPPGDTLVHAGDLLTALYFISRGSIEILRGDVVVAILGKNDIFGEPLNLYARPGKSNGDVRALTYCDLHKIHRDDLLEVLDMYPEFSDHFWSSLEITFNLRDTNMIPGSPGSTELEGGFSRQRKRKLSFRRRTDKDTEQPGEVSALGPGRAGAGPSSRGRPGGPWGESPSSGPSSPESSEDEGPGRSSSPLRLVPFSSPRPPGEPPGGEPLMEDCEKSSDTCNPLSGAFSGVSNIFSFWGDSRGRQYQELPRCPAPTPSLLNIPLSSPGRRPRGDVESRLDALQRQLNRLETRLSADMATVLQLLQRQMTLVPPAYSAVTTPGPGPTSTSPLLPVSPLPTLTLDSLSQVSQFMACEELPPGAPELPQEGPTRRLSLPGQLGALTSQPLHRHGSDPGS

Consider `CCCC/C=C\CCCCCCCCCC=O`, for which the Potency entry in assay [1], in assay [2], in assay [3], in assay [4] and in assay [5] was “inactive” throughout.
As for `COC(=O)c1ccc(C)cc1`, the activation in assay [6] is -0.0429%. The Potency entry in [1], in assay [2], in assay [3], in [4] and in [5] was “inactive” in each case.
With `O=C(O)C1=CC(=C(c2ccc(O)c(C(=O)O)c2)c2ccc(O)c(C(=O)O)c2)C=CC1=O`, the result in assay [7], in assay [8] and in assay [9] was inactive. The Potency entry in assay [2], in assay [3], in assay [4] and in assay [5] was “inactive” each time.
Take `CN(C)S(=O)(=O)c1ccc2c(c1)/C(=C/c1cc3c([nH]1)CCCC3)C(=O)N2`: the result in assay [7], in assay [8] and in [9] was inactive. Moreover, the Potency entry in assay [2], in assay [3], in assay [4] and in [5] was “inactive” each time.
In the case of `C[C@H](CCC(=O)O)[C@H]1CC[C@H]2[C@@H]3CC[C@@H]4C[C@H](O)CC[C@]4(C)[C@H]3CC[C@]12C`, the Potency result in [10], in assay [11], in assay [12], in assay [14], in assay [2] and in assay [3] was “inactive” in each case. For the same compound, the Potency entry in assay [4] and in assay [5] was “inactive” in each case. In addition, in assay [13], the Potency is 26.6 µM (active) and 19.3 µM (active).
For the compound `Nc1ccc2c3c(cccc13)C(=O)NC2=O`, the compound was classed as inactive in assay [7], in [8] and in assay [9]. Moreover, the Potency result in assay [2], in assay [3], in [4] and in [5] was “inactive” throughout.
In the case of `c1ccc2c(c1)CN1CCCC1=N2`, the Potency result in assay [15], in assay [2], in [3], in assay [4] and in assay [5] was “inactive” each time.
As to `CC(=O)c1ccccn1`, the Potency result in assay [1], in assay [2], in [3], in assay [4] and in assay [5] was “inactive” in each case.
Consider `NCCNC(=O)c1ncsc1-c1cccc(F)c1`, for which the call in [7], in [8] and in assay [9] was inactive. Further, the Potency result in assay [2], in assay [3], in [4] and in assay [5] was “inactive” in each case.

Values taken from PubChem BioAssay (NCATS).
